Experimental data: PubChem BioAssay (NCATS)
Results filed as inconclusive are left out. Calls of active or inactive are those of the source. Unless noted, calls follow the shape of the full dose curve.

Columns and labels:
[1] = molecular target: Guanidinoacetate N-methyltransferase (Homo sapiens) (UniProt Q14353); test: Confirmatory Screen for Target Class Profiling of Small Molecule Inhibitors of Methyltransferases (AID 1745852); conditions: activity change, negative = inhibition: at 57.3 µM (top of the series) unless noted; also: potency is read from the fitted curve at half-maximal effect; as to activity change, negative = inhibition: % is scaled to controls: 0 for no effect and ±100 for the full control effect
[2] = molecular target: Nicotinamide N-methyltransferase (Homo sapiens) (UniProt P40261); test: as above; conditions: MTase-Glo luminescence, SAH detection, recombinant enzyme; measured here: NNMT max response; stronger effect = lower value
Nicotinamide N-methyltransferase (Homo sapiens), sequence (P40261 whole entry, looked up): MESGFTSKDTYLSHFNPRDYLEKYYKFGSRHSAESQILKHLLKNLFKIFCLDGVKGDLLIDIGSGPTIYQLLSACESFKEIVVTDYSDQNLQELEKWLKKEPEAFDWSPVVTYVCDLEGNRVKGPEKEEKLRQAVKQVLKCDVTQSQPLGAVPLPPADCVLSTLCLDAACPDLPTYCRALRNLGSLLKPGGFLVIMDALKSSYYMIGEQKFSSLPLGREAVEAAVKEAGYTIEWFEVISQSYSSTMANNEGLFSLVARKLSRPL

[3] = molecular target: Phenylethanolamine N-methyltransferase (Homo sapiens) (UniProt P11086); test: as above; conditions: MTase-Glo luminescence, SAH detection, recombinant enzyme; measured here: PNMT max response; stronger effect = lower value
Phenylethanolamine N-methyltransferase (Homo sapiens), sequence (P11086 whole entry, looked up): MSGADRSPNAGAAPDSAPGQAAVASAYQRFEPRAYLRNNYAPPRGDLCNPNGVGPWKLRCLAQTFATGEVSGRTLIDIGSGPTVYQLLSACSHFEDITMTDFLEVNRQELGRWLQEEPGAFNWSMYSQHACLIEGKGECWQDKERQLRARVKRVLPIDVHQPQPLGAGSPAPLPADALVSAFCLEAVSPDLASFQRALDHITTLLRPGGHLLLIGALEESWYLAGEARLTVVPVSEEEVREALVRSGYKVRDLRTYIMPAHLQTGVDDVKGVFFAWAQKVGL

[4] = NCATS anti-infectives library activity on HEK293 viability as a counter-qHTS vs the C. elegans viability qHTS (AID 1745854; active = well fitted cell-killing curve with a large enough effect; also: % is scaled to controls: 0 for no effect and ±100 for the full control effect)
Outline: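 HEK293 cells, 1500 per well, exposed 24 hr at 37C in 5% CO2 to compounds in a 1:5 titration, up to 41.7 uM final. Viability read as CellTiter-Glo luminescence after 10 min at room temperature.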

[5] = NCATS anti-infectives library activity on the primary C. elegans qHTS viability assay (AID 1745855); also: potency is read from the fitted curve at half-maximal effect
Outline: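 Viability is taken from GFP fluorescence of PE254-GFP-FLuc C. elegans imaged by laser cytometry over 7 days. Ten L1 worms per well grow at 21 °C on TOP10 E. coli capsules with titrated compound; levamisole marks toxicity.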

Question: For `COC(=O)C1=CO[C@@H](O[C@@H]2O[C@H](CO[C@@H]3O[C@H](COC(=O)/C=C/c4cc(OC)c(O)c(OC)c4)[C@@H](O)[C@H](O)[C@H]3O)[C@@H](O)[C@H](O)[C@H]2O)[C@@H]2C(CO)=CC[C@H]12`, which activity change, negative = inhibition [1] is on record?
Answer: -1.94% [at 19.1 µM]

Question: What about the activity [2] of the same compound?
Answer: -1.52%

Question: And the activity [3]?
Answer: -1.68%

Question: With `COc1cccc(-c2cc(NCc3ccc4c(c3)OCO4)nc(N)n2)c1` as the compound, how does the activity change, negative = inhibition [1] read?
Answer: 0%

Question: And the activity [2]?
Answer: -16.1%

Question: And the activity [3]?
Answer: -2.8%

Question: Which results are given for `CCC(C)C(=O)OC1CC(O)C23C4OCC5(C(O)CC2C1(C)C(O)O4)C3C(=O)C(O)C1(C)C(O)(c2ccoc2)CC2OC251` (stereo not given)?
Answer: activity change, negative = inhibition [1]: -8.15% [at 19.1 µM]; activity [2]: -4.23%; activity [3]: -2.09%

Question: For `C/C=C/c1cc(OC)c2c(c1)[C@@H](C)[C@@H](c1ccc(O)c(OC)c1)O2`, which activity change, negative = inhibition [1] is on record?
Answer: -6.75%

Question: What about the activity [2] of the same compound?
Answer: -7.01%

Question: What about the activity [3] of the same compound?
Answer: -5.03%

Question: Which activity change, negative = inhibition [1] does the source give for `C=C1C(=O)O[C@@H]2/C=C(\C)C(=O)/C=C/[C@](C)(O)C[C@@H](OC(=O)C(C)C)[C@@H]12` here?
Answer: -3.22%

Question: And the activity [2]?
Answer: -1.46%

Question: And the activity [3]?
Answer: -0.934%

Question: With `CCN1CCN(Cc2ccc(Nc3ncc(F)c(-c4cc(F)c5nc(C)n(C(C)C)c5c4)n3)nc2)CC1` as the compound, how does the Potency [1] read?
Answer: 15.2 µM (active)

Question: And the activity [2]?
Answer: -61.4%

Question: And the activity [3]?
Answer: -75%

Question: What does the source list for `C=C(C)C(=O)OC1CC2(C)OC(=CC2=O)C(=C)CC2OC(=O)C(COC)C12` (stereo not given)?
Answer: activity change, negative = inhibition [1]: -5.17%; activity [2]: -5.26%; activity [3]: -4.08%

Question: Which Potency [1] does the source give for `N#Cc1ccc(-c2cnc3[nH]cc(NC(=O)c4cccnc4)c3c2)cc1` here?
Answer: inactive

Question: What about the activity [2] of the same compound?
Answer: 2.51%

Question: What about the activity [3] of the same compound?
Answer: -6.92%

Question: Which Potency [1] does the source give for `CC(Oc1cc(-n2cnc3ccc(CN4CCN(C)CC4)cc32)sc1C(N)=O)c1ccccc1C(F)(F)F` (stereo not given) here?
Answer: 30.4 µM (active)

Question: What about the activity [2] of the same compound?
Answer: -27.1%

Question: And the activity [3]?
Answer: -38.1%

Question: Which Potency [1] does the source give for `CCOc1cc2ncc(C#N)c(Nc3ccc(F)c(Cl)c3)c2cc1NC(=O)/C=C/CN(C)C` here?
Answer: 4.82 µM (active)

Question: And the activity [2]?
Answer: -82.7%

Question: And the activity [3]?
Answer: -97.3%

Question: What about the Potency [4] of the same compound?
Answer: inactive

Question: What about the Potency [5] of the same compound?
Answer: 14.5 µM (active)

Question: Which results are given for `Cc1c[nH]c2nccc(Oc3c(F)cc(Nc4cc(Cl)nc(N)n4)cc3F)c12`?
Answer: activity change, negative = inhibition [1]: 0%; activity [2]: -27.7%; activity [3]: -3.98%

Question: What does the source list for `COc1ccc(CCO[C@@H]2O[C@H](CO[C@@H]3OC[C@H](O)[C@H](O)[C@H]3O)[C@@H](O)[C@H](O)[C@H]2O)cc1`?
Answer: activity change, negative = inhibition [1]: 2.09% [at 29.8 µM]; activity [2]: 1.01%; activity [3]: 1.06%

Question: What does the source list for `CC(C)c1c2cc(-c3ccnc(NC4CCC(NC5CCOCC5)CC4)n3)ccc2nn1C` (stereo not given)?
Answer: Potency [1]: 38.3 µM (active); activity [2]: -14.6%; activity [3]: -25.7%

Question: Which results are given for `C/C=C/c1ccc2c(c1)[C@@H](C)[C@H](c1ccc(O)cc1)O2`?
Answer: activity change, negative = inhibition [1]: 0.447%; activity [2]: -59.1%; activity [3]: 0.8%

Question: For `Cc1nc([C@](C)(O)CO)sc1-c1cnc(N)c(O[C@H](C)c2cc(F)ccc2-n2nccn2)c1`, which activity change, negative = inhibition [1] is on record?
Answer: -0.524%

Question: And the activity [2]?
Answer: -12.8%

Question: What about the activity [3] of the same compound?
Answer: -10.9%

Question: Which activity change, negative = inhibition [1] does the source give for `COC(=O)C1=C2Nc3ccccc3C23CCN2CCCC(C(C)O)(C1)C23` (stereo not given) here?
Answer: 0%

Question: And the activity [2]?
Answer: 2.66%

Question: What about the activity [3] of the same compound?
Answer: -1.29%

Question: For `O=C(/C=C/c1ccccc1)OC[C@]12O[C@H]1[C@@H](O)[C@@H]1C=CO[C@@H](O[C@@H]3O[C@H](CO)[C@@H](O)[C@H](O)[C@H]3O)[C@@H]12`, which activity change, negative = inhibition [1] is on record?
Answer: -7.11% [at 29.8 µM]

Question: And the activity [2]?
Answer: -5.73%

Question: And the activity [3]?
Answer: -4.62%

Question: With `C=C(F)c1sc(CNCCCNc2cc(=O)c3ccccc3[nH]2)c(C)c1Br` as the compound, how does the activity change, negative = inhibition [1] read?
Answer: -1.39%

Question: What about the activity [2] of the same compound?
Answer: -33.7%

Question: What about the activity [3] of the same compound?
Answer: -2.47%

Question: Which activity change, negative = inhibition [1] does the source give for `Cc1ncc(CCCN(C)C)cc1Nc1ncc2c(n1)-c1ccc(C(F)(F)F)cc1NC(=S)C2` here?
Answer: 2.13%

Question: And the activity [2]?
Answer: -20.1%

Question: And the activity [3]?
Answer: -4.31%

Question: Which results are given for `CCN(CC)c1ccc2c(O)c(C=Nc3ccc(CC(=O)O)c(-c4c5c(nc6ccccc46)CCC(C(=O)NN)C5)c3)c(=O)oc2c1` (stereo not given)?
Answer: Potency [1]: 34.1 µM (active); activity [2]: -14%; activity [3]: -22%

Question: Which activity change, negative = inhibition [1] does the source give for `CN(CCc1ccc(Nc2ncc(-c3cccnc3)s2)cc1)Cc1ccccc1` here?
Answer: 0%

Question: And the activity [2]?
Answer: -47.4%

Question: What about the activity [3] of the same compound?
Answer: -13.5%

Question: For `O=C(O)/C=C/c1ccc(-c2ccc(O)c(C34CC5CC(CC(C5)C3)C4)c2)cc1`, which activity change, negative = inhibition [1] is on record?
Answer: 1.42%

Question: What about the activity [2] of the same compound?
Answer: -84%

Question: And the activity [3]?
Answer: -0.0074%

Question: Which activity change, negative = inhibition [1] does the source give for `CNC(=O)c1ccccc1Nc1nc(Nc2ccc(N3CCNCC3)cc2)ncc1Cl` here?
Answer: -14.2%

Question: What about the activity [2] of the same compound?
Answer: -58.7%

Question: And the activity [3]?
Answer: -30.9%

Question: For `CC1(C)CC[C@]2(C(=O)O[C@@H]3O[C@H](CO)[C@@H](O)[C@H](O)[C@H]3O)CC[C@]3(C)C(=CCC4[C@@]5(C)C[C@@H](O)[C@H](O)C(C)(C)C5CC[C@]43C)C2[C@@H]1O` (stereo not given in full), which activity change, negative = inhibition [1] is on record?
Answer: -2.23% [at 19.1 µM]

Question: What about the activity [2] of the same compound?
Answer: -0.101%

Question: And the activity [3]?
Answer: -0.0843%

Question: With `COc1cc(N2CCC(N3CCN(C)CC3)CC2)ccc1Nc1ncc(Cl)c(-c2c[nH]c3ccccc23)n1` as the compound, how does the Potency [1] read?
Answer: 24.1 µM (active)

Question: And the activity [2]?
Answer: -32.6%

Question: What about the activity [3] of the same compound?
Answer: -23.1%

Question: What does the source list for `C=C1C(=O)OC2CC3(C)C(CC12)C(C)=CC(O)C3OC(C)=O` (stereo not given)?
Answer: activity change, negative = inhibition [1]: 0%; activity [2]: 1.24%; activity [3]: -2.5%

Question: For `Nc1nc(-n2cc(C(=O)O)c(=O)c3cc(F)c(N4CC(O)C4)c(Cl)c32)c(F)cc1F`, which activity change, negative = inhibition [1] is on record?
Answer: 0.345%

Question: What about the activity [2] of the same compound?
Answer: -1.6%

Question: What about the activity [3] of the same compound?
Answer: -1.85%

Question: Which activity change, negative = inhibition [1] does the source give for `CCCCc1nc2cc(/C=C/C(=O)NO)ccc2n1CCN(CC)CC` here?
Answer: 4.34%

Question: And the activity [2]?
Answer: -2.78%

Question: What about the activity [3] of the same compound?
Answer: 3.65%

Question: And the Potency [4]?
Answer: inactive

Question: Which results are given for `CCN(CC)CCN(Cc1ccc(-c2ccc(C(F)(F)F)cc2)cc1)C(=O)Cn1c(SCc2ccc(F)cc2)nc(=O)c2c1CCC2`?
Answer: activity change, negative = inhibition [1]: 0%; activity [2]: -45.6%; activity [3]: -1.88%
